Measurements from PubChem BioAssay.
Inconclusive results are not listed. Activity calls are given as the source filed them. Cut-off read from the data, not from the text of the source, unless noted: active = percent of DMSO control GFP below about 86%; inactive = the rest, inconclusive results apart.

Tests used:
[1] = yeast TOR pathway RPL19A-GFP modulators, primary screen, cell-based, S. cerevisiae, multiplex flow cytometry (AID 1862);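 note: lower values mimic rapamycin by blocking the RPL19A rise seen in DMSO cells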; details: S. cerevisiae RPL19A-GFP strain, flow cytometry fluorescence, 3 h; at 10 µM; stronger effect = lower value
[2] = modulators of MEP2-GFP levels in yeast, primary screen, S. cerevisiae, multiplex flow cytometry (AID 1867;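 active = GFP response, as percent of the DMSO control, above the screen-wide mean plus 3 SD, about 139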;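 note: median GFP channel fluorescence of barcode-gated MEP2-GFP cells measured by flow cytometry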); details: S. cerevisiae MEP2-GFP strain, 3 h, at 10 µM, stronger effect = higher value, 100% means same as DMSO wells
[3] = modulators of CIT2-GFP expression in yeast, primary screen, S. cerevisiae, GFP fusion, multiplex flow cytometry (AID 1870;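 active = percent response above a set limit, the screen-wide mean plus 3 SD, cut at about 130% in these data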;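 note: barcoded CIT2-GFP strain pooled with four other GFP strains with rapamycin as positive control; median GFP fluorescence per well over plate mean of DMSO wells so 100% = DMSO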); details: 3 h, at 10 µM, stronger effect = higher value
[4] = modulators of LAP4-GFP expression in yeast, primary screen, S. cerevisiae, multiplex flow cytometry (AID 1873;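 active = GFP signal, as percent of the solvent control, above the screen mean plus 3 SD, about 149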); details: 3 h, at 10 µM, stronger effect = higher value
[5] = modulators of AGP1-GFP expression in yeast TOR pathway, primary screen, cell-based, multiplex flow cytometry, S. cerevisiae (AID 1887;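 active = GFP signal above the screen-wide mean plus 3 SD, that is over about 124.5% of the solvent control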;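 note: AGP1-GFP fusion strain of S. cerevisiae within a five-strain barcoded multiplex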); details: 3 h, at 10 µM, stronger effect = higher value
[6] = inhibitors of CD8+ T cell-vesicle binding, pilot screen, LFA-1/ICAM-1 modulator project, MLPCN validation set, flow cytometry (AID 2523;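 active = response below a set limit, under 55% cells CD8-positive and vesicle-bound, and CD8 cells' 90th-percentile brightness under 279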;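 for vesicle binding response: mean PE anti-B7-1 fluorescence of CD8+ cells relative to row control; 100% = QL9-loaded vesicles with DMSO vehicle in the same plate row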); details: 2C mouse CD8+ T cells, at 7 µM, stronger effect = lower value; double positive events: measured here: CD8+/vesicle+ event percentage
[7] = molecular target: Integrin beta-1 (Homo sapiens) + Integrin alpha-4 (Homo sapiens) (UniProt P13612+P05556); test: inhibition of HUTS-21 binding to VLA-4, pilot screen, VLA-4 allosteric modulator project, U937 cells, HUTS-21 mAb, flow cytometry, validation set (AID 2674;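 active = inhibition above 50%, about 3 SD of the validation set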;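 note: antibody binding induced by the VLA-4 ligand LDV present at three times its Kd; 0% = LDV ligand with antibody and no compound and 100% = antibody without LDV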); details: HUTS-21 LIBS mAb binding, at 6.7 µM, stronger effect = higher value, binding induced by LDV ligand
Sequence of Integrin beta-1 (Homo sapiens) + Integrin alpha-4 (Homo sapiens) (P05556 whole entry, looked up): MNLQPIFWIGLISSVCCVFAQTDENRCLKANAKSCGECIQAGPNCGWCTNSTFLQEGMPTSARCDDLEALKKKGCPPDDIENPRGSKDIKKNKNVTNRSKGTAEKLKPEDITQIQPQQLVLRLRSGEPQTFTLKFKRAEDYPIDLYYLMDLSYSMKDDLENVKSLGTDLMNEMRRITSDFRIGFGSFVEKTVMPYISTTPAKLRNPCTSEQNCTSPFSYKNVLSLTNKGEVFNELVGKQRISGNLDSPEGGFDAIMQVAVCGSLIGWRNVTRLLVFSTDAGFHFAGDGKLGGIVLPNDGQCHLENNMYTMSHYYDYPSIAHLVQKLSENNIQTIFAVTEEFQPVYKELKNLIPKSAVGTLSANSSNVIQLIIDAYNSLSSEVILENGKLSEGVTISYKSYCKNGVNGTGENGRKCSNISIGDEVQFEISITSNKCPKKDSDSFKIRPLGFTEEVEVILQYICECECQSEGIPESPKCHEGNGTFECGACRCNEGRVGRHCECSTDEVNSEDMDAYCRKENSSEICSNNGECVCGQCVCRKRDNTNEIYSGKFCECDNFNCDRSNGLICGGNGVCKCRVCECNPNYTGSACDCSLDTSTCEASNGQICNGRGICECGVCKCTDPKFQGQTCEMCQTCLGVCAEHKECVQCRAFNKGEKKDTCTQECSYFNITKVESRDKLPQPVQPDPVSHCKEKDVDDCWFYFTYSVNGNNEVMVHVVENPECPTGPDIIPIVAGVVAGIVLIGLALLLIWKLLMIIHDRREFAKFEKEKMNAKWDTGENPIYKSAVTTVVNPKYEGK
Sequence of Integrin beta-1 (Homo sapiens) + Integrin alpha-4 (Homo sapiens) (P13612 whole entry, looked up): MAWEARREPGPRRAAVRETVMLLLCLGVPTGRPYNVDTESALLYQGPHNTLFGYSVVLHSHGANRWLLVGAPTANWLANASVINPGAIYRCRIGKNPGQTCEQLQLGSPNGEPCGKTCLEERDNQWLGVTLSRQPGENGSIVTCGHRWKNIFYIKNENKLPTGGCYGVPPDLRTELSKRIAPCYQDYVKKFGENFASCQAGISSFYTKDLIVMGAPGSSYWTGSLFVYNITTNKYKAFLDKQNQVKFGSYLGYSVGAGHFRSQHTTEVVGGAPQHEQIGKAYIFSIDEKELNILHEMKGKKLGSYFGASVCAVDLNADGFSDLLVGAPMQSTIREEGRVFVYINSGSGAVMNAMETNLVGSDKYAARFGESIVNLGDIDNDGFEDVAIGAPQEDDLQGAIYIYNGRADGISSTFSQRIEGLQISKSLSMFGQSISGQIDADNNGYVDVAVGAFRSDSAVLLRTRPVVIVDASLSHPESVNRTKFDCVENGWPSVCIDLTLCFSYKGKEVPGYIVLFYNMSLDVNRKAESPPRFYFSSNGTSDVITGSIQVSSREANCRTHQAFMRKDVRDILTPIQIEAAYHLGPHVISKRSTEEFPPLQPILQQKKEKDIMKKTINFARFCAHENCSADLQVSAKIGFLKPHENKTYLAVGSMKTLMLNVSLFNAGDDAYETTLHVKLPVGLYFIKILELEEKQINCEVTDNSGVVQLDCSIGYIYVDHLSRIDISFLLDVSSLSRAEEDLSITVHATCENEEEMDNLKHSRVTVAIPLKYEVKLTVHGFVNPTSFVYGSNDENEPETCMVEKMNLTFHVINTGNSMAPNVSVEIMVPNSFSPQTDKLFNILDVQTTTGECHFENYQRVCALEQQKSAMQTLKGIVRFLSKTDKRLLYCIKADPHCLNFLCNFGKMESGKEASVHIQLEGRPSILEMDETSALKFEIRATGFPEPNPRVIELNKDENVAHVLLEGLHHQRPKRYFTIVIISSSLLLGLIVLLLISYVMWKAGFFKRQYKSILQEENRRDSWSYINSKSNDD

[8] = superoxide lowering in aged yeast cells, pilot screen, validation compound set (AID 2706;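 active = superoxide response below 65% of plate, a cut near 3 SD across the whole screen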;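 note: yeast exposed to compound for one week at 30 degrees C before staining; 100% = mean of all compound wells on the same plate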); details: S. cerevisiae aging, superoxide DHE fluorescence; at 10 µM; stronger effect = lower value
[9] = molecular target: Beta-adrenergic receptor kinase 1 (Homo sapiens) (UniProt P25098); test: GRK2 binders displacing RNA aptamer, biochemical, validation, human GRK2, bead flow cytometry (AID 488806;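 active = aptamer binding inhibition above 30%, about 3 SD of noise from non-fluorescent compounds; inactive = inhibition at or below 30%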); details: bead-bound GRK2, FAM-aptamer displacement, at 10 µM, stronger effect = higher value
Sequence of Beta-adrenergic receptor kinase 1 (Homo sapiens) (P25098 whole entry, looked up): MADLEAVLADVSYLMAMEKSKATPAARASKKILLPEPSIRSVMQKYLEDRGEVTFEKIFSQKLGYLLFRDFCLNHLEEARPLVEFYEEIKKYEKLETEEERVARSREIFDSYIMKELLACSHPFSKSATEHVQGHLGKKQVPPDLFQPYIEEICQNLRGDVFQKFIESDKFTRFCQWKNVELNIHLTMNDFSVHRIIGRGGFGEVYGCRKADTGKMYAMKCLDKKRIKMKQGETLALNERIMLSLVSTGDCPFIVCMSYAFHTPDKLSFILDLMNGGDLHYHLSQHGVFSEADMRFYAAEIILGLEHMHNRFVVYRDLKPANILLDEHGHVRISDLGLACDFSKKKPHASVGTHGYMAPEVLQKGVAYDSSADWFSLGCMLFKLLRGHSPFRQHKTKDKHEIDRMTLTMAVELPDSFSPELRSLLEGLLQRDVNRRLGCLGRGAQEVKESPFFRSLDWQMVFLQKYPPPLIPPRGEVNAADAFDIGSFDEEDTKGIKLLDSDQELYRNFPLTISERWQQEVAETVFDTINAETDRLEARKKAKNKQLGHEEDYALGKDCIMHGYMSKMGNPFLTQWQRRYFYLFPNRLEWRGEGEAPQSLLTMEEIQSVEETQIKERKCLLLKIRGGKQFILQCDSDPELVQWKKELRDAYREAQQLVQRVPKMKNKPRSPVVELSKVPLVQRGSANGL

[10] = molecular target: Beta-2 adrenergic receptor (Homo sapiens) (UniProt P07550); test: beta2AR agonists driving receptor internalization, pilot screen, cell-based, FAP fluorogen, flow cytometry, validation set (AID 504459;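 active = percent response above 42, roughly 3 SD of non-fluorescent test compounds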;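 note: agonist-driven loss of surface beta2AR via internalization measured by FAP dye flow cytometry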); details: Am2.2-beta2AR cells, FAP surface receptor flow cytometry; at 10 µM; stronger effect = higher value
Sequence of Beta-2 adrenergic receptor (Homo sapiens) (P07550 whole entry, looked up): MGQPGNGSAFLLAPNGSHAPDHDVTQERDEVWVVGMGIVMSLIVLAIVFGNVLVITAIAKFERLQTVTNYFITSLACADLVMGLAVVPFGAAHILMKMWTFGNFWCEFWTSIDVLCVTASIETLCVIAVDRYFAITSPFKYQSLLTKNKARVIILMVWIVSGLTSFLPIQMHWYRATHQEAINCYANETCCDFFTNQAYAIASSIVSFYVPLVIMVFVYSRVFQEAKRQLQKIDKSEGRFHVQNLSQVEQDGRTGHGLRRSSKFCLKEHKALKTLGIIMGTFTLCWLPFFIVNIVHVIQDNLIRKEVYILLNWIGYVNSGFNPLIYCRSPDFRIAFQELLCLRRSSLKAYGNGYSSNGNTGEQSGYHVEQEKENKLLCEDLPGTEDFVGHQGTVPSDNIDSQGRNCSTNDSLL

[11] = molecular target: AP-2 complex subunit beta (Homo sapiens) (UniProt P63010); test: inhibitors of arrestin peptide binding to AP2, pilot screen, biochemical, validation set, GST-AP2 beads, flow cytometry (AID 504541;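 active = inhibition above 54%, about 3 SD of non-fluorescent compounds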;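 note: AP2 carries R879A mutation and is captured from E. coli lysate; bead-bound FITC arrestin peptide fluorescence measuring arrestin peptide binding to AP2; 0% = DMSO wells and 100% = excess unlabeled arrestin peptide control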); details: FITC arrestin peptide, at 10 µM, stronger effect = higher value, AP2 beta2 appendage fragment, R879A mutant
Sequence of AP-2 complex subunit beta (Homo sapiens) (P63010 whole entry, looked up, the tested form may be a part, one chain of several): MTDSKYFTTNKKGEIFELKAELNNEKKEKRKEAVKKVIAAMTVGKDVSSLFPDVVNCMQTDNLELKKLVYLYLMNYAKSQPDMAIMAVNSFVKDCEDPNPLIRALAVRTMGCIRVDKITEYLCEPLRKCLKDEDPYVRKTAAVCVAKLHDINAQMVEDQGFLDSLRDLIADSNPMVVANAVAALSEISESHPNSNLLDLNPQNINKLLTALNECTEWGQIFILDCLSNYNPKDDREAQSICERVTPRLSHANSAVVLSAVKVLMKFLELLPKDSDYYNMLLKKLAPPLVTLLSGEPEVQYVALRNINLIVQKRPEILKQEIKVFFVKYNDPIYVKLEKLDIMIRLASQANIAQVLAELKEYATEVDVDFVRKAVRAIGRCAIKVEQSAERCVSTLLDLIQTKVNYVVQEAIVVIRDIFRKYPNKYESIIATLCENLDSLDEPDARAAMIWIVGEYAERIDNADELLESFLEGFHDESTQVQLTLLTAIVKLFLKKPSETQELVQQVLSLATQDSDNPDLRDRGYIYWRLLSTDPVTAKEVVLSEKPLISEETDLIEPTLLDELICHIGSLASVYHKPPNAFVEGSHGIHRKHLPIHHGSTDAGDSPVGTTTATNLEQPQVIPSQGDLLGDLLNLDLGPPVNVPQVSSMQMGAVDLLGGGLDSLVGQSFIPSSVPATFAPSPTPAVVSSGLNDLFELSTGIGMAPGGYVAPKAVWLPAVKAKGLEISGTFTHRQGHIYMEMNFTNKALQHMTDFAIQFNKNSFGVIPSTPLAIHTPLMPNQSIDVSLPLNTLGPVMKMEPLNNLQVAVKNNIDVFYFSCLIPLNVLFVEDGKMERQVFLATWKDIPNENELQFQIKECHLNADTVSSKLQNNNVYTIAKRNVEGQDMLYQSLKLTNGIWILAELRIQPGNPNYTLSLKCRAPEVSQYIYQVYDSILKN

[12] = yeast V-ATPase proton transport modulators, S. cerevisiae, pHLuorin, HTS validation (AID 504600; in the data active = response above about 15%;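 note: plate controls were DMSO for no effect and reference compound for full effect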); details: S. cerevisiae pHLuorin cytosolic pH, at 10 µM, stronger effect = higher value
[13] = tested on: anti-desmoglein-3 scFv antibody binding to human DSG3; test: inhibitors of anti-DSG3 scFv binding to DSG3, pilot screen, biochemical, validation compound set, bead-based, flow cytometry (AID 588368;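 active = binding below the plate cutoff, the plate median minus 3 SD, with a reading above zero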;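 note: signal is the median channel fluorescence of bead-bound GFP antibody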); details: Protein G beads, DSG3-Fc, scFv-GFP binding, at 10 µM, stronger effect = lower value
[14] = inhibitors of fungal efflux pumps CDR1, CDR2, MDR1, pilot screen, validation compound set, multiplex, phenotypic (AID 588506;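 active = efflux inhibition above 0.42, the validation set average plus 4 SD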;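 note: Nile Red retained in cells so higher fluorescence means more efflux inhibition; 0 = negative control wells and 1 = enniatin B 25 µM full block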); details: S. cerevisiae pump-expressing triplex, Nile Red efflux flow cytometry; at 10 µM; stronger effect = higher value; the pumps come from Candida albicans
[15] = molecular target: ATP-binding cassette sub-family B member 6 (Homo sapiens) (UniProt Q9NP58); test: ABCB6 transporter inhibitors, pilot screen, K562-ABCB6 cells, flow cytometry, validation set (AID 588550;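 active = inhibition above the screen-wide mean plus 3 SD, about 51%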;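 note: 0% = DMSO wells and 100% = benzethonium chloride 70 µM positive control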); details: K562-ABCB6 porphyrin accumulation, 1 h, at 10 µM, stronger effect = higher value
Sequence of ATP-binding cassette sub-family B member 6 (Homo sapiens) (Q9NP58 whole entry, looked up): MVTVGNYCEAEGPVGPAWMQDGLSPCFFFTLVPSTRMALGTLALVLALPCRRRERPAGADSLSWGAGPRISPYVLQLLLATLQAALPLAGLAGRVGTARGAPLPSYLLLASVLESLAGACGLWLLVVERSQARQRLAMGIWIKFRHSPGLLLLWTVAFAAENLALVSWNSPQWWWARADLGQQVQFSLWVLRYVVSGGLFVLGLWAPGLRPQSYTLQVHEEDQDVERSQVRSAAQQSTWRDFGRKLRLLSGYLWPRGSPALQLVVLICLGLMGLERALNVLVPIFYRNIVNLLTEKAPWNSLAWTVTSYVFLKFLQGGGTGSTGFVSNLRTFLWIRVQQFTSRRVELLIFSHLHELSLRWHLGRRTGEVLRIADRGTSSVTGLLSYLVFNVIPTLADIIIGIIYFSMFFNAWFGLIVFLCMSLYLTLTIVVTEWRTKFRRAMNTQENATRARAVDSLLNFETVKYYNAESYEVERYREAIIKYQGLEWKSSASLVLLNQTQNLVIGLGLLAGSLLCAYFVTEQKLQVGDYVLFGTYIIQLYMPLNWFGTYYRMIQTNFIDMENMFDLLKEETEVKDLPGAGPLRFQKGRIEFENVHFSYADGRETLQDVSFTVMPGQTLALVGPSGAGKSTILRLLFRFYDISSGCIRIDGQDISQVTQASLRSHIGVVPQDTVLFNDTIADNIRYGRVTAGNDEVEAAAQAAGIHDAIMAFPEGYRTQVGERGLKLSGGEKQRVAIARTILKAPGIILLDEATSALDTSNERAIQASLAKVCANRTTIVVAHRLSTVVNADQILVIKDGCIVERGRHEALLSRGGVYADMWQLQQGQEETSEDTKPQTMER

[16] = promoters of myeloid differentiation in arrested cells, primary screen, cell-based, GFP/MAC1 double positive, flow cytometry, validation set (AID 588685;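 active = differentiation response of at least 50%, scaled between solvent and reference control, from cells with both markers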;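 note: compound exposure lasts four days before antibody staining and flow analysis; 0% = DMSO wells and 100% = 5 µM fulvestrant positive control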); details: ER-HoxA9 marrow cells, stronger effect = higher value, normalized: vehicle 0, fulvestrant 100

Compound	percent of DMSO control GFP [1]	GFP response vs DMSO [2]	percent response of DMSO control [3]	GFP response vs DMSO [4]	GFP response, % of DMSO [5]	double positive events [6]	vesicle binding response [6]	inhibition [7]	superoxide response (% of plate) [8]	aptamer binding inhibition [9]	response [10]	inhibition [11]	response [12]	binding (% of control) [13]	efflux inhibition (fraction of control) [14]	inhibition [15]	differentiation response [16]
CN(C)CCOCCOc1ccc(Cl)cc1Br	93.7% (inactive)	119% (inactive)	101% (inactive)	77% (inactive)	90.3% (inactive)	47.1%	160% (inactive)	-2.27% (inactive)	97.8% (inactive)	-6% (inactive)	-10% (inactive)	-6.43% (inactive)	1.08% (inactive)	105% (inactive)	0.09 (inactive)	4% (inactive)	13.1% (inactive)
COc1ccc2c(c1)[N+](C)(C)C(C)(C)C=C2C	105% (inactive)	96.2% (inactive)	111% (inactive)	90.1% (inactive)	99.9% (inactive)	70.1%	953% (inactive)	15.1% (inactive)	103% (inactive)	2% (inactive)	-8.39% (inactive)	-11.1% (inactive)	-1.92% (inactive)	95.6% (inactive)	-0.04 (inactive)	5% (inactive)	12.9% (inactive)
CC(=O)OC(CC(=O)O)C[N+](C)(C)C (centres undefined)	100% (inactive)	103% (inactive)	95.4% (inactive)	92.7% (inactive)	97.6% (inactive)	65%	243% (inactive)	-17.1% (inactive)	103% (inactive)	2% (inactive)	-0.16% (inactive)	14.1% (inactive)	-2.66% (inactive)	97.1% (inactive)	0.02 (inactive)	10% (inactive)	-8.55% (inactive)
COc1ccc(C2C(C#N)=C(N)Oc3cc(C)[nH]c(=O)c32)c(OC)c1OC (centres undefined)	88.2% (inactive)	117% (inactive)	92.6% (inactive)	78.1% (inactive)	97% (inactive)	63.8%	168% (inactive)	14.2% (inactive)	97.7% (inactive)	4% (inactive)	-4.98% (inactive)	-3.85% (inactive)	-1.92% (inactive)	109% (inactive)	0.16 (inactive)	10% (inactive)	0% (inactive)
OCCN(Cc1nc(-c2ccc3c(c2)OCO3)no1)Cc1cccs1	97.6% (inactive)	102% (inactive)	91.3% (inactive)	109% (inactive)	89.4% (inactive)	65.7%	118% (inactive)	9.63% (inactive)	88.2% (inactive)	1% (inactive)	23.6% (inactive)	-7.29% (inactive)	-1.85% (inactive)	109% (inactive)	-0.28 (inactive)	6% (inactive)	15.9% (inactive)
c1ccc(Cn2nnc3cnccc32)cc1	104% (inactive)	101% (inactive)	104% (inactive)	106% (inactive)	107% (inactive)	57.9%	67.8% (inactive)	4.27% (inactive)	113% (inactive)	2% (inactive)	0.22% (inactive)	-12.1% (inactive)	0.84% (inactive)	102% (inactive)	0.33 (inactive)	9% (inactive)	-10.4% (inactive)
CC(C)[C@H](NC(=O)[C@@H]1CSCN1C(=O)OC(C)(C)C)C(=O)NCC1CCC(C(=O)O)CC1 (some centres undefined)	99.7% (inactive)	97.4% (inactive)	104% (inactive)	84.6% (inactive)	96.3% (inactive)	64.5%	283% (inactive)	-4.52% (inactive)	82.1% (inactive)	4% (inactive)	-5.23% (inactive)	-2.51% (inactive)	3.84% (inactive)	98.9% (inactive)	0.01 (inactive)	109% (active)	0.8% (inactive)
O=C(O)CCCN1C(=O)NC2NC(=O)NC21 (centres undefined)	103% (inactive)	114% (inactive)	101% (inactive)	86.1% (inactive)	97.5% (inactive)	64.9%	914% (inactive)	-1.49% (inactive)	106% (inactive)	3% (inactive)	0.46% (inactive)	35.1% (inactive)	-1.41% (inactive)	98.4% (inactive)	-0.04 (inactive)	25% (inactive)	33.5% (inactive)
CCOC(=O)C(NC(=O)CCC(=O)Nc1ccc(S(N)(=O)=O)cc1)C(O)c1ccccc1 (centres undefined)	96.5% (inactive)	103% (inactive)	100% (inactive)	106% (inactive)	101% (inactive)	57.6%	361% (inactive)	15.1% (inactive)	102% (inactive)	6% (inactive)	-25.5% (inactive)	5.81% (inactive)	-6.43% (inactive)	101% (inactive)	0 (inactive)	7% (inactive)	-7.94% (inactive)
CCC(C(=O)Nc1ccc2c(c1)OCCO2)c1ccccc1 (centres undefined)	103% (inactive)	103% (inactive)	101% (inactive)	113% (inactive)	110% (inactive)	58.6%	143% (inactive)	8.29% (inactive)	96.9% (inactive)	-1% (inactive)	3.82% (inactive)	3.98% (inactive)	-0.08% (inactive)	101% (inactive)	-0.03 (inactive)	-7% (inactive)	-10.4% (inactive)
COc1cc(C(=O)NCCCCCC(=O)O)cc(OC)c1OC	104% (inactive)	105% (inactive)	102% (inactive)	103% (inactive)	108% (inactive)	65.5%	199% (inactive)	5.61% (inactive)	100% (inactive)	2% (inactive)	11.2% (inactive)	-5.4% (inactive)	1.93% (inactive)	101% (inactive)	-0.23 (inactive)	1% (inactive)	-19.2% (inactive)
COC(=O)C1=C(C)N(Cc2ccco2)C(=O)/C1=C\c1ccc([N+](=O)[O-])cc1	102% (inactive)	103% (inactive)	97.8% (inactive)	95.3% (inactive)	96.2% (inactive)	66.2%	232% (inactive)	-274% (inactive)	112% (inactive)	-4% (inactive)	15.1% (inactive)	43.9% (inactive)	-6.06% (inactive)	205% (inactive)	0.18 (inactive)	-55% (inactive)	42.3% (inactive)
